PNC assembly inh – perinucleolar compartment assembly inhibition. actives 3.1% (n = 140,000). activity change (PNC), negative = inhibition, % at 10 µM. PC3M PTB-GFP, PNC prevalence imaging, 16 h; hits give low values;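 active = readout at or below -70, meaning at least 70% loss of cells showing the perinucleolar compartment, a nuclear body marking cancer cells; inconclusive = readout between -30 and a set limit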;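 note: plate controls were DMSO wells for no effect and camptothecin positive control wells for full effect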
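PC3M cells stably expressing PTB-GFP, 750–1000 cells/well, treated 16 h at 37 °C with compound (23 nl of library stock), in duplicate. After paraformaldehyde fixation and Hoechst stain, imaged at 20x; PNC prevalence scored by image analysis.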
HPGD inh – HPGD (human) dehydrogenase inhibition; AID 894; Potency, µM, for inactives: at the highest dose activity change, negative = inhibition, most hits filed as inhibitors; purified HPGD, NADH fluorescence kinetic, PGE2 substrate; actives 4.3% (n = 150,000); active = well fitted inhibition curve with a large enough effect, not every such curve was filed as active; inconclusive = small, poorly fitted or top-dose-only effect, or another doubt; inactive = no such curve, though single readings can be large or run the other way; note: potency is the fitted concentration of half-maximal effect
Target sequence (P15428 whole entry, looked up): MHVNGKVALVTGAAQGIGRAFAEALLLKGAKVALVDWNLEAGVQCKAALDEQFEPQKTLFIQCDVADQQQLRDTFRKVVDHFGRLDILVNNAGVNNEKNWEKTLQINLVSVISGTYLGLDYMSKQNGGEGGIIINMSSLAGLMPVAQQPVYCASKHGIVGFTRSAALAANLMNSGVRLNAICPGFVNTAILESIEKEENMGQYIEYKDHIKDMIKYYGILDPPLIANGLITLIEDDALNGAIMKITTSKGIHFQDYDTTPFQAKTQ
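20 nM HPGD preincubated 15 min at room temperature with compound in 50 mM Tris-HCl pH 8, 0.01% Tween 20. Started with 1 mM NAD+ and 30 uM prostaglandin E2; NADH fluorescence (360/450 nm) read 5 times over 30-s intervals, last minus first.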
12-hLO inh – blocks human 12-lipoxygenase activity; P18054; purified 12-hLO, xylenol orange hydroperoxide absorbance; Potency, µM (top dose mostly 57.1 µM), for the others: top-dose activity change, negative = inhibition, most hits filed as inhibitors; actives 0.12% (n = 150,000); note: potency is the fitted concentration of half-maximal effect; nearly all actives have a fitted effect of over 55% in size
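150 nM 12hLO, 25 mM Hepes pH 7.0 + 0.01% Triton X-100; cpd preinc 15 min RT; 40 uM arachidonic acid, 30 min RT; Fe-XO 30 min; A573/A405 ratio as read-out.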
IMPase cell inh – membrane-permeable compound that blocks inositol monophosphatase. P97697. CHO-M1 cells, IP1 accumulation, HTRF TR-FRET ratio. inhibition (IP1 accumulation), % at 46.1 µM. 120,000 tested, under 10 active. AID 901; active = well fitted curve in the direction sought with a large enough effect in the signal ratio, not every such curve was filed as active; inconclusive = small, poorly fitted or top-dose-only effect, or a change in a side signal; inactive = no such curve, though single readings can be large or run the other way; the % refers to the signal ratio;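 note: cells stimulated with carbachol in lithium chloride buffer; plate controls were DMSO basal wells for no effect and reference inhibitor wells for full effect; higher means more IMPase inhibition seen as more IP1 and lower FRET ratio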
Target sequence (P97697 whole entry, looked up): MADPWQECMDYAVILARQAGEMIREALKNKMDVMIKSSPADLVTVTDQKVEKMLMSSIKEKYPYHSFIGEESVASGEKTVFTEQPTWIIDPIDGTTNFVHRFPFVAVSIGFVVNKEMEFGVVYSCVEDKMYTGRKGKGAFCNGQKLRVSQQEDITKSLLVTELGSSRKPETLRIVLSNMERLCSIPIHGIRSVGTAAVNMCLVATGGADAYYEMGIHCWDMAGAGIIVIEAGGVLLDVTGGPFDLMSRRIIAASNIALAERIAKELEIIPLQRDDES
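Measured: the HTRF emission ratio (665/620 nm) plus the 620 nm donor channel, each fitted to the Hill equation to give AC50. Cells were CHO-M1 given compounds up to 46 uM and a 30 min carbachol stimulation at 37C.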
IMPase Li cell – membrane-permeable IMPase blocker, potentiated with lithium; CHO-M1 cells, IP1 TR-FRET (IP-One), carbachol + lithium; Potency, µM (titrated, usually from 59.4 µM), for the others: top-dose activity, negative = IMPase inhibition, actives largely listed as inhibitors; actives 0.35% (n = 210,000);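 note: IP1 builds up when IMPase is blocked and the TR-FRET signal falls; potency is the fitted concentration of half-maximal effect; plate controls were basal vehicle for no effect and high inhibitor control for full effect; nearly all actives have a fitted effect of over 50% in size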
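CHO-M1, 2000 cells/well, 16–30 h culture; cpd + low Li+, 30 min 37C; lysis with d2-IP1/Eu-anti-IP1 Ab, 10 min RT; TR-FRET 665/620 ratio and 620 channel; AC50 via Hill.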
ALDH1A1 block – ALDH1A1 (human) enzyme inhibition; P00352; Purified ALDH1A1, NADH fluorescence, propionaldehyde substrate; Potency, µM (series often up to 75.3 µM), without a hit: top-dose activity, negative = inhibition, most hits filed as inhibitors; actives 7.3% (n = 220,000); active = well fitted inhibition curve with a large enough effect, not every such curve was filed as active; inconclusive = small, poorly fitted or top-dose-only effect, or another doubt; inactive = no such curve, though single readings can be large or run the other way;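 note: potency is the fitted concentration of half-maximal effect; plate controls were no enzyme wells and a reference inhibitor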
* hit, by the source's call; ? = inconclusive; · = not tested or not shown; ! = a repeat was not active; [ ] = remark or other dose. In the library only some 11% were active in any assay of this set; here they are far more common. Unless noted, calls come from the whole dose curve; as a rule, active = well fitted curve in the direction sought with a large enough effect; inconclusive = small, poorly fitted or top-dose-only effect, or another doubt; inactive = no such curve, though single readings can be large; an effect the other way counts as inactive or inconclusive. Unless noted, % is set by controls: 0 for no effect and ±100 for the full control effect.

SMILES	PNC assembly inh	HPGD inh	12-hLO inh	IMPase cell inh	IMPase Li cell	ALDH1A1 block
CN(C)c1ccc(NC(N)=S)cc1	?	-8%	-7%	·	30%	12µM*
CC1CCN(C(=O)c2cc3ccccc3o2)CC1	-24	11µM*	-4%	7	26%[38.3 µM]	?
CC(=O)c1ccc[nH]1	·	-8%	2%	·	6%	1%
Cc1ccccc1Nc1oc(-c2ccccc2)nc1CCc1ccccc1	·	-6%	0%	·	23%	?
COCCN(CCOC)c1nc(C)nc2c1nc(-c1ccccc1)n2CCN1CCOCC1	·	?	-5%	·	-16%	?
O=c1ccc2c(o1)/C(=C/C=C(Cl)Cl)CCC2	-21	-22%	-6%	2	-1%[38.3 µM]	7.1µM*
CCCCCCCCNC(C)C(O)c1ccc(SC(C)C)cc1 (stereo not given)	-115*	-3%	-2%	·	15%	7.9µM*!
Cc1ccc(C(=O)N2CCSCC2)cc1	-21	0.28µM*	-2%	-4	29%[38.3 µM]	0%
CCCCc1nnc(NC(=O)CN2C(=O)c3ccccc3C2=O)s1	·	·	·	·	-1%	0%
CC(=O)Nc1ccc(N/C=C/C(=O)C(C)(C)C)cc1	-5	?	-1%	4	25%[38.3 µM]	22µM*
Cc1ccc(-c2nn(C)c(=O)c3ccccc23)cc1CO	2	32µM*	4%	14	5%	11%
O=C(COc1ccc([N+](=O)[O-])cc1)NCCC1=CCCCC1	-14	-11%	-3%	·	11%	10µM*
Cc1ccccc1CSCc1nc(N)nc(Nc2ccccc2C)n1	·	·	·	·	9%	?
c1ccc(-c2nnc(CSc3nnc(-c4ccncc4)n3Cc3ccco3)o2)cc1	-6	20µM*	-1%	-14	5%[38.3 µM]	9%
O=c1c2c3c(sc2nc2n1CCCCC2)CCCC3	-17	?	-13%	8	-2%[38.3 µM]	35µM*
CC(=O)c1ccc(NC(=S)N2c3ccccc3CC2C)cc1 (stereo not given)	·	·	·	·	2%	25µM*
O=C(c1cccc(F)c1)N1CCC2(CC1)CN(c1ccc(-c3ccccc3)cc1)C2	·	?	-9%	·	16%	?
CCCN1Cc2cccc(C(=O)Nc3ccc4c(c3)OCCO4)c2C1=O	-106*	-9%	2%	4	15%[38.3 µM]	-12%
CCn1c(SCC(=O)N2CCCc3ccccc32)nc2c(c1=O)SC(C)C2 (stereo not given)	·	·	·	·	0%	?
CCOC(=O)c1ncc2[nH]c3cccc(OC(C)C)c3c2c1C	·	-16%	-2%[0.00818 µM]	·	0%	-5%
O=C(COc1ccccc1O)Nc1ccccc1Cl	?	18µM*	9%	-2	8%[38.3 µM]	?
CC(=O)O[C@@H]1CC[C@]2(C)C(=C[C@@H]([C@@H]3C=C4C[C@@H](OC(C)=O)CC[C@]4(C)C4=C3[C@H]3C[C@@H]5O[C@@]6(CC[C@H](C)CO6)[C@@H](C)[C@@H]5[C@@]3(C)CC4)C3=C2CC[C@@]2(C)[C@H]4[C@@H](C)[C@]5(CC[C@H](C)CO5)O[C@@H]4C[C@H]32)C1	·	-5%	3%[11.4 µM]	·	0%	?
O=C(NCc1ccco1)C1(c2ccc(Br)cc2)CCCC1	9	-16%	8%	0	41%[38.3 µM]	0.18µM*
COc1ccc(/C=C/C(=O)Nc2cc(S(=O)(=O)N3CCCCC3)ccc2N2CCCCC2)cc1OC	-23	?	-1%	·	2%	?
Cc1ccc(OCC(=O)N2CCN(c3nnc(-c4ccc(C)cc4)c4ccccc34)CC2)cc1	25	-16%	-6%	6	29%[38.3 µM]	14µM*
SMILES	PNC assembly inh	HPGD inh	12-hLO inh	IMPase cell inh	IMPase Li cell	ALDH1A1 block
Cc1cn([C@H]2C=C[C@@H](CO)O2)c(=O)[nH]c1=O	65	-6%	-1%	-4	-3%	0%
CC1(C)CC2CC(C)(CN2C(=O)COc2cccc3ccccc23)C1 (stereo not given)	3	32µM*	-2%	2	35%[38.3 µM]	4%
CC1CC(OC(=O)C(O)c2ccccc2)CC(C)(C)C1 (stereo not given)	·	-6%	2%[0.00818 µM]	·	16%	3%
Nc1cccc2cc(S(=O)(=O)Nc3ccc(C(=O)O)cc3)ccc12	·	-20%	-8%[11.4 µM]	·	4%	-4%[13.5 µM]
CCOc1ccc(C(=O)N2CCN(c3cccc(Cl)c3)CC2)cc1	·	·	·	·	-7%	4%
COc1ccc(C(=O)N2CCC3(CC2)CCN(c2ccncc2)CC3)cc1	·	-4%	-2%	·	24%	8%
Cc1cc(Cl)ccc1Oc1nccc(N(C)C)c1C#N	-3	-19%	-8%	12	3%[38.3 µM]	9%
COc1ccccc1-n1c(N)c(C(N)=O)sc1=S	-20	28µM*	0%	2	14%[38.3 µM]	28µM*
C=CCCCCCCCCC(=O)NN	-9	-8%	3%	-1	1%	14µM*
CCOc1ccc(Cc2n[nH]c(=S)n2N)cc1	-9	?	-2%	·	1%	?
COc1cc(C(N)=O)cc(Cl)c1OC	·	·	·	·	-2%	1%
Oc1ccc(-c2cnns2)c(O)c1	?	2µM*	-15%	·	4%	25µM*
COC(=O)c1ccc(C(NC(=O)OCc2ccccc2)/C(F)=C/[C@@H](C)C(=O)NC2CCCCC2)cc1 (stereo not given in full)	·	-7%	-6%	·	-8%	-6%
C=CCc1ccc(OCC(O)COCC)c(OC)c1 (stereo not given)	18	0%	0%	-8	20%[38.3 µM]	28µM*
Cc1oc(-c2ccccc2F)nc1CS(=O)CC(=O)NCc1ccc2c(c1)OCO2 (stereo not given)	32	?	-4%	7	9%[38.3 µM]	32µM*
C/C(O)=C(\C#N)c1nnc2n1CCCCC2	30	-14%	-2%	-2	-8%[38.3 µM]	?
Cc1[nH]c2ccc(-c3n[nH]c(=S)n3-c3ccc(Br)cc3)cc2c1C	·	·	·	·	8%	13%
COc1cc2c(cc1OC)C(=S)NC(C)(C)C2	-7	-12%	-14%	9	-20%[38.3 µM]	25µM*
C/C=C/COc1nc2c(c(=O)n(C)c(=O)n2C)n1C	-100*	-10%	2%	8	2%	3%
Cc1cc(NS(=O)(=O)c2ccc(NC(=O)COc3cc(C)c(Br)cc3C(C)C)cc2)no1	·	·	·	5	·	·
Cc1ccc(/C=C2/C(=O)c3ccc(C(=O)O)cc3C2=O)o1	·	·	·	·	7%	7.1µM*
COc1ccc(N2CCN(C(=O)c3ccc(C(C)(C)C)cc3)CC2)cc1	?	-21%	-5%	5	33%[38.3 µM]	8.9µM*
O=C1COc2ccc(C(=O)CCl)cc2N1	·	·	·	·	·	0.11µM*
C=C(C)C(=O)OC	·	1%	-1%	·	9%	28%
